# Sampled rows, rich in hits. Any-hit rate of the full collection: about 2%.
# CCHF vOTU inh-1 – CCHFV vOTU protease inhibition; Pep-AMC fluorescence; inhibition, % at 11.5 µM; hit rate 0.55% among 370,000; note: 0% = vehicle wells with enzyme and 100% = no enzyme wells
# Yp Topo-I inh – inhibitors of Yersinia pestis topoisomerase I; Y. pestis Topo-I cleavage product accumulation, plate reader; activity, % at 10 µM; hit rate 0.064% among 360,000; AID 504884; in the data active = activity above about 50%, passing the limit was not always enough
# PfHsp40 rescue – restores yeast growth despite PfHsp40 toxicity | AID 504582 | hit rate 0.68% among 340,000 | growth rescue, % at 12.5 µM | S. cerevisiae expressing PfHsp40, growth rescue, ATP luminescence; in the data active = growth rescue above about 28%, passing the limit was not always enough;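 note: yeast W303a lacking pdr1 and pdr3 grown in galactose medium; growth measured after three days at 30 °C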
# BJeLR viability – BJeLR cell viability loss; inhibition, % (concentration not given with the values); AID 1554; BJeLR (HRASV12) viability, CellTiter-Glo ATP luminescence, 48 h; hit rate 0.17% among 300,000; in the data active = inhibition above about 50%
# PrP 5UTR inh – inhibition of PrP 5' UTR reporter expression | cell-based PrP 5' UTR mRNA reporter, plate reader | inhibition, % (concentration not given with the values) | hit rate 0.35% among 340,000; in the data active = inhibition above about 52%; note: 0 = median of the neutral control wells
# PrPC TRFRET – cell surface PrPC inhibition, primary TR-FRET screen; P04156; TR-FRET read-out; inhibition, % at 13.8 µM; hit rate 0.43% among 370,000; AID 720596; in the data active = inhibition above about 24%; note: 0% = median of the test wells and 100% = reference compound wells
# CCHF vOTU inh-2 – CCHFV vOTU protease inhibition, confirmation | shares compounds with CCHF vOTU inh-1 | Recombinant CCHFV vOTU, Pep-AMC fluorescence | inhibition, % at 11.5 µM | hit rate 17% among 1,900 | AID 686976
# An asterisk follows results filed as active; . = no result shown. Cut-off read from the data, not from the text of the source, unless noted: active = inhibition above about 30%; inactive = the rest.
SMILES,CCHF vOTU inh-1,Yp Topo-I inh,PfHsp40 rescue,BJeLR viability,PrP 5UTR inh,PrPC TRFRET,CCHF vOTU inh-2
O=C(NC(NNc1ccc([N+](=O)[O-])cc1)(C(F)(F)F)C(F)(F)F)c1ccccc1Cl,10,-12,1,-2,-24,1,.
CCN(CC)c1ccc(Nc2nc(N3CCOCC3)c3ccccc3n2)cc1,3,6,1,12,-14,20,.
C#CCNC(=O)C[C@H]1C[C@@]2(C(=O)OC)C(=C[C@H](C(C)C)O[C@@H]2C2CC2)N(Cc2ccc(Cl)cc2Cl)C1=O,9,.,.,.,.,5,.
COc1cc(CN2CCN(C(C)C)C(CCO)C2)ccc1OCc1ccccc1 (stereo not given),30*,1,-1,-7,-42,-9,-5
CC1(Cc2ccccc2OC(F)(F)F)C(=O)Nc2ccc(OC(F)(F)F)cc21 (stereo not given),33*,28,.,.,.,-2,10
CNc1ccc2oc(C[C@H]3O[C@@]4(CC[C@H]3C)O[C@H]([C@H](C)C(=O)c3ccc[nH]3)[C@H](C)C[C@H]4C)nc2c1C(=O)O,54*,-7,143*,31,6,-5,-36
Cc1ccccc1N=C1c2ccccc2C(=O)C1[N+](=O)[O-] (stereo not given),34*,3,0,-2,-38,-4,7
COc1ccc(S(=O)(=O)/N=C2\C=C(Nc3ccc(O)cc3)C(=O)c3ccccc32)cc1,110*,-32,-1,51*,-118,56*,105*
CCOc1ccc(NS(=O)(=O)c2ccc(Cl)c(N=Nc3c(O)[nH]c(=S)[nH]c3=O)c2)cc1Br,33*,-18,.,.,.,6,3
CCc1ccccc1NC(=O)CNC(=O)c1cc(C2CC2)nn1-c1ccccc1,39*,4,1,.,-15,-1,-2
C=CCn1c(COc2ccc(F)cc2)nnc1SCC(=O)c1c[nH]c2c(CC)cccc12,37*,17,0,8,-11,6,3
C[C@@H]1Cc2cc(O)cc(O)c2C(=O)O1,-1,.,.,.,.,-1,.
COc1ccccc1OCc1cc(C(=O)N2CCN(C)C(c3ccccc3)C2)no1 (stereo not given),9,25,-1,-2,-65,2,.
c1ccc2c(c1)ncn2CCOCCOCCn1cnc2ccccc21,3,0,3,2,-17,-3,.
Cn1c2ccccc2c2cc(/C=N/NC(=O)c3cc(O)cc(O)c3)ccc21,3,-7,3,-9,-15,-5,.
NC(=O)c1ncn([C@@H]2O[C@H](C(=O)N[C@H](Cc3ccccc3)C(=O)N3CCN(CC(=O)Nc4ccccn4)CC3)[C@@H](O)[C@H]2O)n1,-2,.,.,.,.,9,.
Nc1ccn([C@@H]2O[C@H](C(=O)N[C@H](Cc3ccccc3)C(=O)NCC(F)(F)F)[C@@H](O)[C@H]2O)c(=O)n1,-5,.,.,.,.,2,.
Cc1ccccc1CN1CCCCC(NC(=O)C2CCCC2)C1=O (stereo not given),8,.,.,.,.,0,.
O=C(CCN1C(=O)/C(=C\C=C\c2ccccc2)SC1=S)Nc1cccc(C(=O)O)c1,33*,2,0,-9,-23,-2,5
COc1ccc(CN2CCN(Cc3cccc(Oc4ccccc4)c3)CC2)c(OC)c1OC,-4,-1,0,3,-17,-4,.
COc1cccc(CNC(=O)CSCc2cnn(-c3ccccc3)c2-n2cccc2)c1,36*,11,5,-9,-14,9,7
O=c1[nH]n2c(=O)c3c([nH]c2c1N=Nc1cccc(C(F)(F)F)c1)CCCC3,44*,26,0,4,-23,-15,13
CCCn1c2c(c(=N)c3c1CCC3)CCC2,-10,0,-1,4,-10,1,.
CC1(C)C=C2C(=NN(c3ccccc3)C(N)=C2C#N)CO1,50*,-7,-1,-15,-7,-12,100*
O=C(NCc1ccccc1)[C@H]1CCCN1C(=O)[C@H]1CCCN1C(=O)c1ccc(F)cc1F,13,.,.,.,.,8,.
SMILES,CCHF vOTU inh-1,Yp Topo-I inh,PfHsp40 rescue,BJeLR viability,PrP 5UTR inh,PrPC TRFRET,CCHF vOTU inh-2
COC(=O)[C@]12C[C@H](CC(=O)NCc3ccc(OC)c(OC)c3)C(=O)N(CCC3=CCCCC3)C1=C[C@H](C(C)C)O[C@@H]2C1CC1,18,.,.,.,.,3,.
CCCCCCCCN1C(=O)[C@@H](CC(=O)NCCC(C)C)C[C@@]2(C(=O)OC)C1=C[C@H](COCc1ccccc1)O[C@@H]2C,30*,.,.,.,.,-5,10
O=C(O)C1=CCC(c2ccc(Cl)c(Cl)c2)N(S(=O)(=O)c2ccc(F)cc2)C1c1cccc(F)c1 (stereo not given),37*,.,.,.,.,5,-10
CC1=NN(c2ccccc2)C(=O)/C1=C/c1ccc(Cl)cc1,89*,2,-2,5,42,6,-27
CCCOc1ccc(N)cc1N,85*,-39,0,6,-18,-2,22
CCCCNC(=O)C1(C)CCN1C(=O)Cc1cccc2ccccc12 (stereo not given),47*,2,.,.,.,3,-23
CCCCCCCCN1C(=O)[C@H](CC(=O)N2CCSCC2)C[C@@]2(C(=O)OCC)CCCC=C12,39*,.,.,.,.,3,3
COc1ccccc1CCn1cnc(-c2ccccc2F)c1CC(C)C,45*,.,.,.,.,16,2
COCCSc1nnc(-c2cccnc2)n1Cc1ccccc1,-2,.,.,.,.,-9,.
Cc1ccccc1C1CCC2(CC1)CCN(CC[C@@H](O)c1ccccc1)C2=O (stereo not given in full),.,.,.,.,.,7,.
CCCCC[C@H](C)N1C[C@H](COCc2ccccc2)Oc2cc(N3CC[C@@H](N(C)C)C3)ccc2S1(=O)=O,37*,.,.,.,.,12,3
Cc1nc2c(nc1C)C(=O)c1ccccc1C2=O,32*,6,-2,.,11,-32,21
COC(=O)[C@H]1C[C@@]2(n3ccc4ccccc43)c3ccccc3N(S(=O)(=O)c3ccccc3)[C@H]2N1,7,.,.,.,.,6,.
COC(C(=O)NNS(=O)(=O)c1ccccc1[N+](=O)[O-])c1ccccc1 (stereo not given),5,7,0,-14,-14,-7,.
CCN(CC)c1ccc(C(NC(=O)C(C)C)c2ccc3cccnc3c2O)cc1 (stereo not given),24,-4,.,.,.,18,.
COc1cc(C(=O)Nc2ccc(NC(=O)c3ccccc3)nc2)cc(OC)c1OC,0,-4,0,-4,-14,9,.
COc1cccc(CNC(=O)[C@H]2CCCN2C(=O)[C@H]2CCCN2C(=O)c2cccc(Cl)c2)c1,6,.,.,.,.,-5,.
Cn1cc(/C=N/NC(N)=S)c2ccccc21,14,-2,2,1,-13,8,.
O=C(/C(C=Nc1ccc(F)cc1)=C(/O)c1ccco1)C(F)(F)F,33*,-1,0,-5,-138,3,-6
Cc1cccc(C)c1OCC(O)Cn1ccnc1C (stereo not given),4,-10,-1,-17,-10,3,.
Cc1cc(N2C(=O)C(O)=C(C(=O)c3cc4ccccc4o3)C2c2cccc(Br)c2)no1 (stereo not given),32*,78*,3,7,-7,13,18
Nc1cc(S(=O)(=O)O)cc2ccc(S(=O)(=O)O)cc12,44*,-4,16,.,-18,-17,-97
